Source: the supplement of paper PMC10849652
Targets with a hit are over-represented here; the source holds about 7,900 in all. About 0.6% of all pairs of compound and target were hits.

Columns and labels:
Test in all cases: log2 fold change, soluble protein after heating vs DMSO (PISA); higher = thermal stabilisation; K562 cells, 10 uM, 30 min; active = over 0.2 and 3.5 SD of the protein, either way, in both replicates (recomputed)
[1] = compound: C#Cc1cccc(Nc2ncnc3cc(OCCOC)c(OCCOC)cc23)c1 [erlotinib]
Method in brief: (§1)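 K562 cells at 2×10^6 cells/mL were treated with 10 μM compound for 30 min. Aliquots were heated for 3 min across 48°C-58°C, pooled, and extracted in PBS with 0.5% NP-40 at 4°C; soluble protein was the supernatant after 21,000xg for 90 min. Soluble protein was quantified by TMTpro 16plex LC-MS/MS with channel sums equalised, and reported as log2 fold change in thermal stability against DMSO controls, with values from duplicates.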

[2] = compound: C/C(=N\NC(=O)C1=CC(=CC=C1)S(=O)(=O)N2CCOCC2)/C3=C(C=CC(=C3)Cl)O
Method in brief: as §1

[3] = compound: C1=CC(=C(C=C1Cl)C2=NC3=NC=CN=C3C(=N2)NC4=CC=NC=C4)F
Method in brief: as §1

[4] = compound: C1=CC(=CC=C1C2=NC3=C(N2)C=C(C=C3)C(=O)N)OC4=CC=C(C=C4)Cl
Method in brief: as §1

[5] = compound: C1=CC2=C(C=CC(=C2)/C=C\3/C(=O)NC(=NCC4=CC=CS4)S3)N=C1
Method in brief: as §1

[6] = compound: C1=CC2=NC=CN=C2C=C1/C=C/3\C(=O)NC(=O)S3
Method in brief: as §1

[7] = compound: C1=CC=C(C=C1)C2=NC(=C(N2)C3=CC=NC=C3)C4=CC(=C(C=C4)Cl)O
Method in brief: as §1

[8] = compound: C1=CC=C2C(=C1)C3=NNC4=CC=CC(=C43)C2=O
Method in brief: as §1

[9] = compound: C1CCN(C1)C(=O)NC2=CC=CC(=C2)NC3=NC=C(C(=N3)NCCC4=CN=CN4)Br
Method in brief: as §1

[10] = compound: C1CN(CCC1(CC2=CC=C(C=C2)Cl)N)C3=NC=NC4=C3C=CN4
Method in brief: as §1

Measured: log2 fold change

NPEPPS (UniProt P55786)
Chain of UniProt P55786 (P55786 whole entry, looked up): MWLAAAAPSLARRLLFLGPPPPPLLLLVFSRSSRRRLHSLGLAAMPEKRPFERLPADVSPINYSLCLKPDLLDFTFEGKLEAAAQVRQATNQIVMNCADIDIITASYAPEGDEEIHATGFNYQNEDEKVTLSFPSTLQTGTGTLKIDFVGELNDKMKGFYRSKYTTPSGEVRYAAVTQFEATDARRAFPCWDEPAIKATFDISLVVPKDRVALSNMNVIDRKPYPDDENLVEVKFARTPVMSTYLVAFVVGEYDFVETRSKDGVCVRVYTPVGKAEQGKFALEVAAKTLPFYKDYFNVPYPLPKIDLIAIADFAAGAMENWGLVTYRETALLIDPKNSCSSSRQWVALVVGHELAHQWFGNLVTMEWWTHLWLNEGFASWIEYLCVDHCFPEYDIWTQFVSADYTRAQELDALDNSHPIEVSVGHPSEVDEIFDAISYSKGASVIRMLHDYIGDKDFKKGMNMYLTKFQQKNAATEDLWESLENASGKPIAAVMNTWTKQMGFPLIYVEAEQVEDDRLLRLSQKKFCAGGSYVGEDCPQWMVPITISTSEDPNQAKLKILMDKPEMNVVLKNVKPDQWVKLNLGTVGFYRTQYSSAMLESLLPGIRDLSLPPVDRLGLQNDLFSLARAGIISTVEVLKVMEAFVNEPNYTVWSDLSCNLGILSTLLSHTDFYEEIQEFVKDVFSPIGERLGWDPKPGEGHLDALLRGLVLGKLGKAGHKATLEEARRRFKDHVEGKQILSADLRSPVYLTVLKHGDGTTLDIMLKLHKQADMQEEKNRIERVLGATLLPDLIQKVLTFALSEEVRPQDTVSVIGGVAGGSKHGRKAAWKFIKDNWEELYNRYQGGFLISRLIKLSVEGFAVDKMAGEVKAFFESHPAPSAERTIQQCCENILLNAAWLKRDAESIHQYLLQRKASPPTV
inactive: [1] 0.002 | [2] 0.058 | [3] 0.054 | [4] -0.027 | [5] 0.061 | [6] 0.002 | [7] 0.005 | [8] 0.035 | [9] -0.009 | [10] 0.045

NUP85 (UniProt Q9BW27)
inactive: [1] 0.046 | [2] 0.08 | [3] 0.037 | [4] 0.036 | [5] 0 | [6] 0.028 | [7] -0.012 | [8] -0.066 | [9] -0.051 | [10] 0.008

NDUFB8 (UniProt O95169)
Chain of UniProt O95169 (O95169 whole entry, looked up): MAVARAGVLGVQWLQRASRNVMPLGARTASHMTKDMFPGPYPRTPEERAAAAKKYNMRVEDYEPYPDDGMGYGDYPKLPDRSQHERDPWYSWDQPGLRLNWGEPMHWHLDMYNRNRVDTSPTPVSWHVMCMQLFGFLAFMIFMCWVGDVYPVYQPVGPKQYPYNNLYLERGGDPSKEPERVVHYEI
inactive: [1] -0.026 | [2] -0.047 | [3] 0.129 | [4] 0.005 | [5] 0.033 | [6] 0.087 | [7] -0.026 | [8] 0.07 | [9] -0.008 | [10] 0.06

NDUFB7 (UniProt P17568)
inactive: [1] -0.027 | [2] 0.015 | [3] 0.038 | [4] 0.04 | [5] -0.011 | [6] 0.061 | [7] 0.031 | [8] -0.007 | [9] 0.037 | [10] 0.041

NAA38 isoform 2 (UniProt Q9BRA0)
Chain of UniProt Q9BRA0 (Q9BRA0 whole entry, looked up): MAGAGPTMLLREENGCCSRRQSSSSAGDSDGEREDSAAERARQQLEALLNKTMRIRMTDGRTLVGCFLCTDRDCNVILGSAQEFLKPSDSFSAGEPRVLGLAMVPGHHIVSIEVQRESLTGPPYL
inactive: [1] 0.139 | [2] 0.083 | [3] 0.092 | [4] -0.003 | [5] 0.034 | [6] 0.015 | [7] 0.044 | [8] -0.016 | [9] -0.009 | [10] 0.082

NCAPD2 (UniProt Q15021)
inactive: [1] 0.029 | [2] 0.107 | [3] 0.005 | [4] -0.05 | [5] 0.024 | [6] 0.04 | [7] 0.013 | [8] 0.022 | [9] -0.001 | [10] -0.103

OXR1 (UniProt Q8N573)
inactive: [1] 0.029 | [2] 0.067 | [3] 0.011 | [4] 0.002 | [5] 0.023 | [6] 0.007 | [7] -0.043 | [8] -0.062 | [9] -0.03 | [10] 0.056

NOL7 (UniProt Q9UMY1)
inactive: [1] -0.151 | [2] -0.208 | [4] 0.005 | [5] -0.179 | [6] 0 | [7] -0.071 | [8] -0.058 | [9] 0.045 | [10] -0.189
active: [3] -0.728

MRPS6 (UniProt P82932)
inactive: [1] 0.001 | [2] 0.006 | [3] 0.006 | [4] 0.088 | [5] 0.01 | [6] 0.112 | [7] 0.128 | [8] 0.079 | [9] -0.039 | [10] -0.093

MT-ND4 (UniProt P03905)
inactive: [1] 0.152 | [2] -0.077 | [3] 0.053 | [4] -0.028 | [5] -0.026 | [6] 0.044 | [7] -0.009 | [8] 0.078 | [9] -0.007 | [10] -0.036

MRPL50 (UniProt Q8N5N7)
inactive: [1] -0.107 | [2] -0.033 | [3] 0.048 | [4] 0.004 | [5] -0.008 | [6] 0.066 | [7] 0.312 | [8] 0.072 | [9] -0.084 | [10] -0.073

NAPG (UniProt Q99747)
Chain of UniProt Q99747 (Q99747 whole entry, looked up): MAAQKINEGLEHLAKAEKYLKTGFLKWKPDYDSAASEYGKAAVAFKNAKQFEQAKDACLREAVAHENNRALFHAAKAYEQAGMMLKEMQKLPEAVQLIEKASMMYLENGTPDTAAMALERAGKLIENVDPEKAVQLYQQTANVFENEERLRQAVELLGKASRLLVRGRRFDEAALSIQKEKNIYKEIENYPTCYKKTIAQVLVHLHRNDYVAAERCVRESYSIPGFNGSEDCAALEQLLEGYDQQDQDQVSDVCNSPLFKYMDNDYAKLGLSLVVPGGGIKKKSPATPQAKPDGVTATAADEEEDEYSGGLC
inactive: [1] 0.081 | [2] 0.134 | [3] 0.072 | [4] -0.019 | [5] 0.021 | [6] 0.038 | [7] -0.009 | [8] 0.033 | [9] -0.037 | [10] -0.016

MRPS18B (UniProt Q9Y676)
inactive: [1] 0.026 | [2] 0.101 | [3] -0.051 | [4] 0.124 | [5] 0.03 | [6] 0.034 | [7] 0.027 | [8] 0.119 | [9] 0.079 | [10] -0.119

OGFOD2 (UniProt Q6N063)
Chain of UniProt Q6N063 (Q6N063 whole entry, looked up): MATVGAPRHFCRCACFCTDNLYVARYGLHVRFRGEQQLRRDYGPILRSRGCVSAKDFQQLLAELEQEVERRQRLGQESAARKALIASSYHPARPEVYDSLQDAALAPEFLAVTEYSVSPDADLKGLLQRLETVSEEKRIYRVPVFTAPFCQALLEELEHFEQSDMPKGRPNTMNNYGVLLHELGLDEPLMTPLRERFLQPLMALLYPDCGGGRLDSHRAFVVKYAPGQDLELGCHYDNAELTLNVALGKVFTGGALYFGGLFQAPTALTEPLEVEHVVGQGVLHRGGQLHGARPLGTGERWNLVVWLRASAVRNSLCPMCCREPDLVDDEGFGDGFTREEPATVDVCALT
active: [2] -0.283
inactive: [1] -0.051 | [3] -0.047 | [4] 0.011 | [5] 0.089 | [6] 0.14 | [7] 0.004 | [8] 0.041 | [9] 0.023 | [10] 0.017

NDUFS8 (UniProt O00217)
inactive: [1] 0.015 | [2] 0.045 | [3] 0.023 | [4] 0.033 | [5] 0.039 | [6] 0.027 | [7] 0.029 | [8] 0.007 | [9] 0.014 | [10] 0.035

NUMB (UniProt P49757)
Chain of UniProt P49757 (P49757 whole entry, looked up): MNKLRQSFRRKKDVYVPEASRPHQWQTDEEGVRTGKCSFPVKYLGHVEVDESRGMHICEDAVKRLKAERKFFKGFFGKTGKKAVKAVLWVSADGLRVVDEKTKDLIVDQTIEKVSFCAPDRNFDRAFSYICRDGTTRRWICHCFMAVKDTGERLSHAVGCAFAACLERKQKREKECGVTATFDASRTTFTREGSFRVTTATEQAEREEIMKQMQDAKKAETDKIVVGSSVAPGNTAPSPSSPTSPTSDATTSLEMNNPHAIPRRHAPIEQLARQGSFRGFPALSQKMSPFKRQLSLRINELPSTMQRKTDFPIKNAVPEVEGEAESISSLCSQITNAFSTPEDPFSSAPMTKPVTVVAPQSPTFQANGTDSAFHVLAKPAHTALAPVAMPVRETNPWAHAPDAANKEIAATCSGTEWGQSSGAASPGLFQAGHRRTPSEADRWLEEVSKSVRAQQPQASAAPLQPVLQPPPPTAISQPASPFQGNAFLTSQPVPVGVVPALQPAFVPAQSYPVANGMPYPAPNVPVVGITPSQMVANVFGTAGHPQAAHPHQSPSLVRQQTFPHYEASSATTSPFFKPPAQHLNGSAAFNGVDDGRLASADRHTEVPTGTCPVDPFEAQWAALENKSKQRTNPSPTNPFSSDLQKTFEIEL
inactive: [1] 0.016 | [2] -0.012 | [3] -0.048 | [4] 0.018 | [5] -0.001 | [6] 0.044 | [7] -0.004 | [8] -0.009 | [9] -0.087 | [10] 0.021

MRPS22 (UniProt P82650)
inactive: [1] -0.052 | [2] 0.026 | [3] -0.021 | [4] 0.16 | [5] -0.082 | [6] 0 | [7] 0.026 | [8] 0.068 | [9] -0.028 | [10] -0.101

NASP (UniProt P49321)
inactive: [1] -0.018 | [2] 0.048 | [3] 0.079 | [4] -0.018 | [5] -0.02 | [6] 0.059 | [7] -0.018 | [8] -0.004 | [9] 0.001 | [10] -0.022

NSMCE4A (UniProt Q9NXX6)
Chain of UniProt Q9NXX6 (Q9NXX6 whole entry, looked up): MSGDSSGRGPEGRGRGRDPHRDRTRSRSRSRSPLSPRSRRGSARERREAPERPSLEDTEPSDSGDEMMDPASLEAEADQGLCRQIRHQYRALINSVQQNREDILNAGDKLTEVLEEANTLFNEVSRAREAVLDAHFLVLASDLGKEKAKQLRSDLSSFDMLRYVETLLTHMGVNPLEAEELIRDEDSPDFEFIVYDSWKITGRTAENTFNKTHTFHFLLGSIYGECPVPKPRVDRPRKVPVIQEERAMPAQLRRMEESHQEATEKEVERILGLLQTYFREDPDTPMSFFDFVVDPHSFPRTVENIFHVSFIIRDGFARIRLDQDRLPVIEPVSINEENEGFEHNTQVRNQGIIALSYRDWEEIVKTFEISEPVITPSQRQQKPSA
inactive: [1] -0.044 | [2] 0.028 | [3] -0.002 | [4] 0.072 | [5] 0.182 | [6] -0.138 | [7] -0.031 | [8] -0.192 | [9] 0.056 | [10] 0.117

NELFB isoform 2 (UniProt Q8WX92)
Chain of UniProt Q8WX92 (Q8WX92 whole entry, looked up): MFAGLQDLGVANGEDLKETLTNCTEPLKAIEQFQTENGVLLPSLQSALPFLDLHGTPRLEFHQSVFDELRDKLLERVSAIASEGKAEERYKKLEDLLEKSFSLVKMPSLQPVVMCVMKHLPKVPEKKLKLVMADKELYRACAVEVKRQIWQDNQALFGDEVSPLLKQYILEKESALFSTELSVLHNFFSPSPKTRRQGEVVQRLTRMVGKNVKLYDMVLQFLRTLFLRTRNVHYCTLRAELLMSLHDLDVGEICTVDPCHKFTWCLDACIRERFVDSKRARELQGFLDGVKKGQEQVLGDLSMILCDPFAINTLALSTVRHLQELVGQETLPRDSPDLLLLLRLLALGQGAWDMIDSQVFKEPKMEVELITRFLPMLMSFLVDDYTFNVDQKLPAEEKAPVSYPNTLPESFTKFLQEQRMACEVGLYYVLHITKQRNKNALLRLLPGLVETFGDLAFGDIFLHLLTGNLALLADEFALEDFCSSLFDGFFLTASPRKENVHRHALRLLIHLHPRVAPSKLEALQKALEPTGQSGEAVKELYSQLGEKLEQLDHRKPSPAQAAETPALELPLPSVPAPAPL
inactive: [1] 0.046 | [2] 0.151 | [3] 0 | [4] -0.036 | [5] 0.054 | [6] 0.07 | [7] -0.049 | [8] 0.01 | [9] -0.075 | [10] -0.025

NRDC isoform 2 (UniProt O43847)
inactive: [1] -0.016 | [2] 0.081 | [3] 0.012 | [4] -0.024 | [5] 0.021 | [6] 0.024 | [7] 0.027 | [8] 0.057 | [9] -0.046 | [10] 0.049

MTHFD1 (UniProt P11586)
inactive: [1] 0.06 | [2] 0.058 | [3] 0.074 | [4] -0.019 | [5] 0.019 | [6] -0.021 | [7] 0.05 | [8] 0.01 | [9] 0.013 | [10] 0.032

NCL (UniProt P19338)
inactive: [1] -0.154 | [2] -0.231 | [3] -0.723 | [4] -0.012 | [5] -0.109 | [6] -0.017 | [7] -0.112 | [8] 0.061 | [9] 0.037 | [10] -0.148

MPP1 (UniProt Q00013)
inactive: [1] 0.083 | [2] 0.098 | [3] 0.027 | [4] 0.016 | [5] 0.004 | [6] -0.001 | [7] 0.012 | [8] 0.033 | [9] -0.048 | [10] -0.019

MUL1 (UniProt Q969V5)
Chain of UniProt Q969V5 (Q969V5 whole entry, looked up): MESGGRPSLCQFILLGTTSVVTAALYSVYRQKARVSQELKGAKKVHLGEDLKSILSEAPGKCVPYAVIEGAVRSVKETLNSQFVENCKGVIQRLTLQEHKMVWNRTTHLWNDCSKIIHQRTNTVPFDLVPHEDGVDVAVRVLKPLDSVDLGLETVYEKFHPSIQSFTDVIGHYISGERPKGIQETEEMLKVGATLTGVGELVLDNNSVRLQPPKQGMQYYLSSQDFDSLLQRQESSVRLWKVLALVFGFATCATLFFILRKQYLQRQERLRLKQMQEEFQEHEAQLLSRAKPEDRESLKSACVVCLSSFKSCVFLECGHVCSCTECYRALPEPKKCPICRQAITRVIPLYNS
inactive: [1] 0.015 | [2] 0.038 | [3] 0.073 | [4] -0.004 | [5] 0.026 | [6] 0.069 | [7] 0.095 | [8] 0.034 | [9] -0.025 | [10] 0.005

MSH3 (UniProt P20585)
Chain of UniProt P20585 (P20585 whole entry, looked up): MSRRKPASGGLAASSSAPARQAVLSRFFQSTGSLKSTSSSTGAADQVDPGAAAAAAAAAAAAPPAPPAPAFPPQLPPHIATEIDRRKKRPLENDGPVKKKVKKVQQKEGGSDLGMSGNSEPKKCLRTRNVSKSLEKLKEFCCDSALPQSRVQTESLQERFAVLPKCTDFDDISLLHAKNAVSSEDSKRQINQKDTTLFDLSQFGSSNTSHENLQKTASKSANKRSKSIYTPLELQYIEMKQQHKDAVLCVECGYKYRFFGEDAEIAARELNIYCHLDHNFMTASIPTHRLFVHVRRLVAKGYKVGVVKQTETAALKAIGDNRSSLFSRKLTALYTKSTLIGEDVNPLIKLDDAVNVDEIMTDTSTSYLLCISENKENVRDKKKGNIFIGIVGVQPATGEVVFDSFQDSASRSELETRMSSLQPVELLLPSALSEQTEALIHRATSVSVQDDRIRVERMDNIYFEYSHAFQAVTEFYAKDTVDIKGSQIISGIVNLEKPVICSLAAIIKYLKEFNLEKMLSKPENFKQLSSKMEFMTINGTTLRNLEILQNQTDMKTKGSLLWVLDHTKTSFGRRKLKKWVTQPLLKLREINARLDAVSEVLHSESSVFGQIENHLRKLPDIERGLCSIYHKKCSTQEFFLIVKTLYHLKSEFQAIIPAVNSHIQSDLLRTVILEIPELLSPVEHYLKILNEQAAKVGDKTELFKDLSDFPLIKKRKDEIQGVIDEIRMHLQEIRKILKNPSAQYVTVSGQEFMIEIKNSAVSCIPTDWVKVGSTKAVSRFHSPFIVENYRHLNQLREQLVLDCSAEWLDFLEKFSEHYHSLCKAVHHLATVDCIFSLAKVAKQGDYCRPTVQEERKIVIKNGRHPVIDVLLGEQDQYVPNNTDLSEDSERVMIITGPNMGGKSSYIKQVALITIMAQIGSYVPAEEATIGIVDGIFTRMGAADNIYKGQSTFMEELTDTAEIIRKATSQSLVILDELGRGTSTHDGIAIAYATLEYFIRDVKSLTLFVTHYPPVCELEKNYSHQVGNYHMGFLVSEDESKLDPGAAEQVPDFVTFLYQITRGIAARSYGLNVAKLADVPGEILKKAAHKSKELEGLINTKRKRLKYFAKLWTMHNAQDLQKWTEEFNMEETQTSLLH
inactive: [1] 0.009 | [2] 0.031 | [3] 0.068 | [4] 0.017 | [5] 0.017 | [6] 0.03 | [7] 0.004 | [8] -0.039 | [9] 0.008 | [10] -0.045

NFE2 (UniProt Q16621)
inactive: [1] 0.009 | [2] 0.005 | [3] -0.025 | [4] -0.001 | [5] -0.002 | [6] 0.158 | [7] -0.012 | [8] -0.009 | [9] -0.02 | [10] -0.019
